Assay [1] in a line: HUVEC growth inhibition – cell-based, human, primary screen (AID 575;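 active means viability at or below 30% in both replicate assays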;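 further: 100% = median of untreated cell wells with 0.1% DMSO on each plate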). Conditions: HUVEC proliferation, CellTiter-Glo luminescence, 72 h; at 10 µM; stronger effect = lower value.
Assay [2] in a line: growth inhibitors of H69AR lung tumor, primary screen, human, duplicate replicates (AID 580;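 active means viability at or under a set limit in both replicates, limit being median viability minus 3 SD, cut at about 48% in these data, passing the limit was not always enough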;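 further: 100% = mean luminescence of untreated wells and 0% = no signal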). Conditions: H69AR lung tumor cells viability, ATP luminescence, 72 h; at 10 µM; stronger effect = lower value.
Assay [3] can be described thus: reversal of MRP1-mediated doxorubicin resistance, pilot screen, H69AR cells, doxorubicin co-treatment (AID 601;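 active means viability loss from added drug above about 55%, and viability with drug at most 40%, in both replicates, limit read from the data, passing the limit was not always enough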). Conditions: CellTiter-Glo, 72 h, at 10 µM; for differential viability (reversal): stronger effect = higher value. On the technique in general: ATP-based viability assays read luminescence as a measure of living cells.
Assay [4] in a line: 384-well plate pilot, post-Golgi transport modulator project, inhibition of yeast transport mutant growth (AID 636; in the data active means inhibition above about 31%). Conditions: absorbance 615 nm, about 18 h, stronger effect = higher value.
Assay [5] is described as follows: growth suppression of yeast trafficking mutant, preliminary HTS, modulators of trafficking downstream of Golgi apparatus project, 1536-format plate, OD 615 nm (AID 637; in the data active means inhibition above about 30%). The settings on record: yeast transport mutant growth, absorbance 615 nm, 18 h; stronger effect = higher value.
Assay [6] in a line: OD615 S. cerevisiae growth inhibition, permissive medium, pilot counter-assay, permissive growth control for S. cerevisiae lifespan shortening project (AID 705). Conditions: OD615, 24 h, at 10 µM, stronger effect = higher value.
The nature of assay [7]: Restrictive medium S. cerevisiae growth inhibition, OD615, pilot screen of yeast lifespan reduction project, restrictive growth control (AID 706;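 active means growth inhibition above a set limit, 3 SD over mean compound inhibition, in both replicates, cut at about 43% in these data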;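 further: modified DeaD lifespan yeast strain shifted to restrictive glucose medium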). Conditions: OD615, 48 h, at 10 µM, stronger effect = higher value.
The nature of assay [8]: viability gain of MRP-1-high H69AR cells under doxorubicin, pilot screen, MRP-1 activator project, CellTiter-Glo, duplicate (AID 807;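 active means viability increase at or above a cutoff of the median across tested compounds plus 3 SD, cut at about 8.5% in these data, passing the limit was not always enough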;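 further: compound pretreatment 18-22 h then 72 h combined with doxorubicin; 0% = doxorubicin alone and 100% = vehicle without doxorubicin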). The settings on record: H69AR viability with doxorubicin, CellTiter-Glo luminescence; at 10 µM; stronger effect = higher value.
The nature of assay [9]: growth suppression of PTEN-deleted HCT116, pilot screen, cell-based, HCT116 clonal line, CellTiter-Glo (AID 824;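 active means viability at or below 27.92% in each of two runs, the all-compound median minus 4 SD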;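 further: 0% = 20 µM Hyamine control and 100% = vehicle cell control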). Conditions: 60 h, at 10 µM, stronger effect = lower value.
A short description of assay [10]: inhibitors of the yeast RAM network, pilot screen, dse1pr::URA3 reporter, 5-FOA selection (AID 869;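 active means inhibition over a set limit, the all-compound mean plus 3 SD, in both replicate runs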;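 further: 0% = DMSO wells with no growth and 100% = 10 µM 1-NA-PP1 with full growth; RAM network block rescues cells from 5-FOA so hits raise OD615 growth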). The settings on record: S. cerevisiae dse1pr::URA3 5-FOA growth, OD615, 2 d; at 10 µM; stronger effect = higher value; strain carries analog-sensitive mutant Cbk1 kinase.
A short description of assay [11]: RAM signaling pathway blockade in yeast – S. cerevisiae, Pdr1DBD-CYC8 efflux-inhibited sensitized strain, primary screen (AID 1298;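 active means RAM network inhibition above 8.4% in each of two replicates, 3 SD over the compound average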;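 further: 0% = DMSO untreated cells without growth and 100% = 10 µM 1-NA-PP1 full growth; higher means more yeast growth rescued from 5-FOA killing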). The settings on record: S. cerevisiae cbk1-as DSE1-URA3 strain, 5-FOA growth OD615, 2 d; at 50 µM; stronger effect = higher value.
A short description of assay [12]: growth suppression of beta-catenin knockout HCT116, pilot screen, human colon tumor cells (AID 823;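 active means cell viability at or below a set limit in both duplicate runs, the limit being the all-compound median minus 4 SD, cut at about 23% in these data, passing the limit was not always enough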;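 further: 0% = wells killed by 20 µM Hyamine and 100% = untreated DMSO cell wells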). Conditions: CellTiter-Glo, 60 h, at 10 µM, stronger effect = lower value.
Where [13] appears, read: H69AR cells + 2 uM doxorubicin, measured here: viability with 2 uM doxorubicin, stronger effect = lower value.
Where [14] appears, read: H69AR cells, compound alone cytotoxicity.

Inconclusive results are not listed. The source made the active and inactive calls.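 How the source made its calls, unless noted: active means growth inhibition above 25% in both replicates, a cutoff set 3 SD above the mean; inconclusive means above 25% in only one replicate; inactive means the rest.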

The viability is a read-out of living cells in per cent, often relative to untreated cells. The term inhibition denotes the change of the read-out against control, counted positive when it falls. Take `CC(c1ccco1)N(C(=O)COc1ccc(Cl)cc1Cl)c1ccccn1` (stereo not drawn): the viability in assay [1] is 71.6% (inactive); in [2], 76.4% (inactive); in assay [3] (setting [13]) it was 73.3%; in [3] (setting [14]), 76.4%; in [9], 65.6% (inactive). The differential viability (reversal) in assay [3] (H69AR cells + 2 uM doxorubicin) was 3.06% (inactive). Also, the results for the inhibition in assay [4], in assay [5] and in assay [10] were -6.71% (inactive), -10.3% (inactive) and 2.06% (inactive), respectively. For the same molecule, the figures for the growth inhibition in [6] and in [7] were -10.9% (inactive) and -10.3% (inactive), respectively. Further, in assay [8], the viability increase is -4.89% (inactive). The RAM network inhibition in assay [11] is 7.28% (inactive).
Take `CCOc1ccc(-n2c(SCC(N)=O)nc3c([nH]c4ccccc43)c2=O)cc1`: the growth inhibition is -16.6% (inactive) in assay [6] and 2.87% (inactive) in assay [7]. For the same molecule, the viability increase in assay [8] is -2.27% (inactive). For the same molecule, the results for the viability in assay [12] and in assay [9] were 62.5% (inactive) and 71.4% (inactive), respectively. In addition, in [11], the RAM network inhibition is 11.2% (inactive).
Regarding `CCn1c(=O)c2cc(C(=O)NCc3cccs3)sc2c2ccccc21`, the growth inhibition in [6] was -11.3% (inactive); in [7], -8.09% (inactive). Moreover, the viability increase in [8] is -5.17% (inactive). For the same molecule, the values for the viability in assay [12] and in assay [9] were 102% (inactive) and 95.9% (inactive), respectively. In [11], the RAM network inhibition is 4.3% (inactive).
On to `FC(F)(F)c1nc(N2CCN(c3ccccc3)CC2)nc2c1CCCCC2`, for which the growth inhibition in assay [6] is -16.6% (inactive); in assay [7], -18.3% (inactive). Moreover, the viability increase in assay [8] was -0.3% (inactive). The viability in assay [12] was 72.5% (inactive); in assay [9], 73.4% (inactive). The RAM network inhibition in [11] is 9.39% (inactive).
As for `Cn1c(=O)c2nnn(/N=C(\c3ccccc3)C3CC3)c2n(C)c1=O`, the figures for the growth inhibition in assay [6] and in assay [7] were -11.4% (inactive) and -15% (inactive), respectively. Moreover, in [8], the viability increase was -1.2% (inactive). The viability in assay [12] is 103% (inactive); in assay [9], 98.7% (inactive). For the same molecule, the RAM network inhibition in assay [11] is 2.84% (inactive).
On to `CN1C(=O)c2cccc(NC(=O)CCc3ccccc3)c2C1=O`, for which the growth inhibition in [6] was -6.67% (inactive); in assay [7], 1.67% (inactive). For the same molecule, the viability increase in assay [8] was 0.13% (inactive). The viability was 99% (inactive) in [12] and 93% (inactive) in assay [9]. Further, in assay [11], the RAM network inhibition is 1.84% (inactive).
With `CC(C)=CC(=O)OCC(=O)NC(=O)NC(C)(C)C`, the viability was 103% (inactive) in [1]; 97% (inactive) in [2]; 101% in assay [3] (setting [13]); 97% in assay [3] (setting [14]); 104% (inactive) in assay [12]. The differential viability (reversal) in [3] (H69AR cells + 2 uM doxorubicin) is -3.87% (inactive). The inhibition in [4] is 0.52% (inactive); in assay [5], -3.97% (inactive); in assay [10], 2.76% (inactive). The growth inhibition in assay [6] was 1.02% (inactive); in [7], 3.65% (inactive). In addition, the viability increase in assay [8] is -3.01% (inactive). Moreover, in [11], the RAM network inhibition is 2.91% (inactive).
Turning to `CCOc1ccc(-n2nnc3c(=O)n(CC(=O)N4CCCc5ccccc54)cnc32)cc1`, the growth inhibition was -3.47% (inactive) in assay [6] and -10.2% (inactive) in assay [7]. The viability increase in [8] was -0.3% (inactive). For the same molecule, the viability was 85.3% (inactive) in assay [12] and 84% (inactive) in assay [9]. Also, in assay [11], the RAM network inhibition was 2.69% (inactive).
In the case of `Cc1ccc(C)c(N2CCN(CCCNC(=O)Cn3cc4c(n3)CCCCC4)CC2)c1`, the viability in assay [1] is 2.8% (active); in assay [3] (setting [13]), 68.4%; in [3] (setting [14]), 37.1%; in assay [9], 19.6% (active). In addition, in assay [3] (H69AR cells + 2 uM doxorubicin), the differential viability (reversal) was -31.3% (inactive). The figures for the inhibition in assay [4], in assay [5] and in assay [10] were -2.69% (inactive), 4% (inactive) and 0.495% (inactive), respectively. Besides, the growth inhibition was -6.4% (inactive) in assay [6] and -0.285% (inactive) in assay [7]. Moreover, the viability increase in [8] is -7.67% (inactive). Moreover, the RAM network inhibition in [11] was 4.06% (inactive).
`O=C(NCc1cccs1)C(Cc1ccccc1)NS(=O)(=O)c1cccs1` (stereo not drawn): the viability in assay [1] was 95.7% (inactive); in assay [2] it was 91.7% (inactive); in assay [3] (setting [13]), 87.2%; in [3] (setting [14]), 91.7%; in assay [12], 94.3% (inactive). Also, the differential viability (reversal) in assay [3] (H69AR cells + 2 uM doxorubicin) is 4.5% (inactive). In addition, the inhibition in assay [4] is -3.16% (inactive); in assay [5], 5.08% (inactive); in [10] it was 1.43% (inactive). The results for the growth inhibition in assay [6] and in [7] were -17.7% (inactive) and -8.73% (inactive), respectively. For the same molecule, the viability increase in [8] was -1.46% (inactive). In addition, the RAM network inhibition in assay [11] was 4.56% (inactive).
As to `O=C(CSc1oc(-c2ccccc2)nc1S(=O)(=O)c1ccc(F)cc1)NCC1CCCO1` (stereo not drawn), the growth inhibition in assay [6] is 4.64% (inactive); in assay [7], 0.925% (inactive). The viability increase in assay [8] was -3.53% (inactive). Further, the viability is 86.3% (inactive) in assay [12] and 89% (inactive) in assay [9]. Also, the RAM network inhibition in [11] was 2.32% (inactive).
With `COc1ccc(CCc2nc(-c3ccc(-n4cccc4)cc3)no2)cc1`, the growth inhibition was -20.1% (inactive) in assay [6] and -25.5% (inactive) in assay [7]. For the same molecule, the viability increase in assay [8] was 1.78% (inactive). In addition, the viability in assay [12] is 93.9% (inactive); in assay [9] it was 91.6% (inactive). Also, the RAM network inhibition in assay [11] is 6.54% (inactive).
For `O=C(Nc1c(C(=O)Nc2ccccc2)cnn1-c1ccccc1)c1ccco1`, the growth inhibition in assay [6] was -3.7% (inactive); in assay [7] it was -2.03% (inactive). Further, in assay [8], the viability increase was -4.51% (inactive). For the same molecule, the results for the viability in assay [12] and in [9] were 94.4% (inactive) and 94.3% (inactive), respectively. Besides, the RAM network inhibition in assay [11] was 2.51% (inactive).
For `Cc1cc(NC(=O)CSc2cn(CCNC(=O)c3ccc(Cl)cc3)c3ccccc23)no1`, the growth inhibition in assay [6] is -4.83% (inactive); in assay [7] it was -1.28% (inactive). For the same molecule, the viability increase in assay [8] was -0.7% (inactive). The viability was 61.5% (inactive) in assay [12] and 57.3% (inactive) in assay [9]. For the same molecule, in assay [11], the RAM network inhibition is 3.24% (inactive).
`CC(=O)NCc1cn2c(C)csc2n1`: the growth inhibition in [6] was -16.9% (inactive); in assay [7], -3.26% (inactive). Further, the viability increase in assay [8] was -3.88% (inactive). In addition, the viability was 98.1% (inactive) in [12] and 90% (inactive) in assay [9]. Also, the RAM network inhibition in assay [11] is 3.01% (inactive).
Take `CCCCOc1ccccc1NC(=O)CC1Nc2ccccc2NC1=O` (stereo not drawn): the growth inhibition in assay [6] was 6.14% (inactive); in assay [7], 0.91% (inactive). Besides, in [8], the viability increase is -6.18% (inactive). Further, the RAM network inhibition in assay [11] was 7.51% (inactive).
Consider `COc1ccc(-c2cn3c(C)c(C(=O)N4CCN(c5ccc(F)cc5)CC4)sc3n2)cc1`, for which the growth inhibition was -0.17% (inactive) in assay [6] and -2.07% (inactive) in assay [7]. Moreover, the viability increase in [8] was 0.81% (inactive). Besides, the viability in assay [12] is 101% (inactive); in [9] it was 103% (inactive). For the same molecule, the RAM network inhibition in [11] was 5.28% (inactive).
Regarding `COc1ccccc1OCC(O)CN1C(=O)NC(C)(C)C1=O` (stereo not drawn), the values for the growth inhibition in assay [6] and in assay [7] were -7.73% (inactive) and -7.44% (inactive), respectively. Moreover, the viability increase in assay [8] is -0.34% (inactive). Moreover, the viability in [12] was 93.4% (inactive); in assay [9], 91.6% (inactive). In assay [11], the RAM network inhibition is 2.29% (inactive).

Source of the values: PubChem BioAssay.
